PubChem BioAssay (NCI)
Compounds without any hit were thinned out: in the full panel of roughly 83,000, 20% have a hit.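 How to read the values: 0–100, growth inhibition (40 = 60% inhibited); 0, no net growth; -100 to 0, cell death (-40 = 40% of starting cells died; -100 = all dead).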 Activity calls are given as the source filed them. Rule for the calls: active = growth percent below 10; inactive = the rest.

Tests used:
Assay in all cases: NCI-60 one-dose screen, 48 h (100 = growth as untreated, 0 = no growth, -100 = all killed)
Details in all cases: 10 µM unless noted
SR leukemia = system: SR leukemia
RPMI-8226 leukemia = system: RPMI-8226 leukemia
OVCAR-8 ovarian = system: OVCAR-8 ovarian
OVCAR-5 ovarian = system: OVCAR-5 ovarian
OVCAR-4 ovarian = system: OVCAR-4 ovarian
SK-OV-3 ovarian = system: SK-OV-3 ovarian
IGROV1 ovarian = system: IGROV1 ovarian
HS 578T breast = system: HS 578T breast
NCI/ADR-RES ovarian = system: NCI/ADR-RES ovarian
T-47D breast = system: T-47D breast
BT-549 breast = system: BT-549 breast
MDA-MB-435 melanoma = system: MDA-MB-435 melanoma
SW-620 colon = system: SW-620 colon
MCF7 breast = system: MCF7 breast
HCC-2998 colon = system: HCC-2998 colon
KM12 colon = system: KM12 colon
HCT-116 colon = system: HCT-116 colon
OVCAR-3 ovarian = system: OVCAR-3 ovarian

Measured: growth

CCc1onc(-c2ccc(OC)cc2)c1-c1ccccc1OCCN(CC)CC
inactive: SR leukemia 66.5% | RPMI-8226 leukemia 91.3% | OVCAR-8 ovarian 96.3% | OVCAR-5 ovarian 91.5% | OVCAR-4 ovarian 90.8% | SK-OV-3 ovarian 101% | IGROV1 ovarian 83.3% | HS 578T breast 89.6% | NCI/ADR-RES ovarian 75.2% | T-47D breast 91.7% | BT-549 breast 81.1% | MDA-MB-435 melanoma 90.5% | SW-620 colon 94.7% | MCF7 breast 95.6% | HCC-2998 colon 80.8% | KM12 colon 93.1%

Clc1ccc(Cl)c(N=Cc2ccc3c(c2)OCO3)c1
inactive: SR leukemia 114% | RPMI-8226 leukemia 99.9% | OVCAR-8 ovarian 97.8% | OVCAR-5 ovarian 103% | OVCAR-4 ovarian 108% | SK-OV-3 ovarian 105% | IGROV1 ovarian 114% | HS 578T breast 109% | NCI/ADR-RES ovarian 106% | T-47D breast 101% | BT-549 breast 96.2% | MDA-MB-435 melanoma 106% | MCF7 breast 108% | HCT-116 colon 104% | HCC-2998 colon 98.5% | KM12 colon 106%

CN1C2CCC1/C(=C\c1ccc(F)cc1)C(=O)/C2=C/c1ccc(F)cc1
active: OVCAR-8 ovarian -19.8% | HCT-116 colon 9.46%
inactive: SR leukemia 21.6% | RPMI-8226 leukemia 11% | OVCAR-5 ovarian 72.3% | OVCAR-4 ovarian 39.1% | SK-OV-3 ovarian 79.8% | IGROV1 ovarian 61.9% | HS 578T breast 75% | NCI/ADR-RES ovarian 20.2% | T-47D breast 41.2% | BT-549 breast 39.6% | MDA-MB-435 melanoma 31.3% | SW-620 colon 38.2% | MCF7 breast 24.5% | HCC-2998 colon 82.6% | KM12 colon 31.3%

COc1cc(/C=C2\CN(C(=O)OC(C)(C)C)C/C(=C\c3ccc(O)c(OC)c3)C2=O)ccc1O
inactive: SR leukemia 79.9% | RPMI-8226 leukemia 71.8% | OVCAR-8 ovarian 89.6% | OVCAR-5 ovarian 107% | OVCAR-4 ovarian 97.6% | SK-OV-3 ovarian 105% | IGROV1 ovarian 110% | HS 578T breast 91.3% | NCI/ADR-RES ovarian 102% | T-47D breast 92.1% | BT-549 breast 85.4% | SW-620 colon 99.9% | HCT-116 colon 68.6% | HCC-2998 colon 106% | KM12 colon 99.1%

O=C1C(Cl)=C(Nc2cccc3ccccc23)C(=O)c2ccccc21
inactive: SR leukemia 51% | RPMI-8226 leukemia 17.8% | OVCAR-8 ovarian 71.5% | OVCAR-5 ovarian 134% | OVCAR-4 ovarian 58.6% | SK-OV-3 ovarian 99.1% | IGROV1 ovarian 58.8% | HS 578T breast 87.9% | NCI/ADR-RES ovarian 81.2% | T-47D breast 34.3% | BT-549 breast 73.4% | MDA-MB-435 melanoma 55.9% | SW-620 colon 68.9% | MCF7 breast 44% | HCT-116 colon 47.7% | KM12 colon 58.4%

Cc1cc(C#Cc2ccc(C(C)(C)C)cc2)ccc1-n1c(/C=C/c2c(Cl)cccc2Cl)nc2ccccc2c1=O
inactive: SR leukemia 88.1% | RPMI-8226 leukemia 91.5% | OVCAR-8 ovarian 115% | OVCAR-5 ovarian 106% | OVCAR-4 ovarian 134% | SK-OV-3 ovarian 106% | IGROV1 ovarian 103% | OVCAR-3 ovarian 94.3% | NCI/ADR-RES ovarian 103% | T-47D breast 82.5% | BT-549 breast 105% | MDA-MB-435 melanoma 98% | SW-620 colon 85.5% | MCF7 breast 85.9% | HCC-2998 colon 99.3% | KM12 colon 98.6%

Cc1ccncc1NC=O
inactive: SR leukemia 93.8% | RPMI-8226 leukemia 99.9% | OVCAR-8 ovarian 104% | OVCAR-5 ovarian 110% | OVCAR-4 ovarian 108% | SK-OV-3 ovarian 110% | IGROV1 ovarian 114% | HS 578T breast 109% | NCI/ADR-RES ovarian 107% | T-47D breast 102% | BT-549 breast 132% | MDA-MB-435 melanoma 105% | SW-620 colon 99.2% | MCF7 breast 95.9% | HCT-116 colon 108% | HCC-2998 colon 113% | KM12 colon 103%

CCOC(=O)c1ccc(NC(=O)CSC(N)=O)cc1
inactive: SR leukemia 96.8% | RPMI-8226 leukemia 87.3% | OVCAR-8 ovarian 100% | OVCAR-5 ovarian 99.1% | OVCAR-4 ovarian 122% | SK-OV-3 ovarian 128% | IGROV1 ovarian 92% | HS 578T breast 105% | NCI/ADR-RES ovarian 99.3% | T-47D breast 131% | BT-549 breast 93.8% | MDA-MB-435 melanoma 113% | SW-620 colon 103% | MCF7 breast 99.3% | HCT-116 colon 87.9% | HCC-2998 colon 105% | KM12 colon 111%

NC(=O)c1ccc[n+](Cc2ccccc2)c1
inactive: SR leukemia 109% | RPMI-8226 leukemia 89.9% | OVCAR-8 ovarian 103% | OVCAR-5 ovarian 96.2% | OVCAR-4 ovarian 102% | SK-OV-3 ovarian 113% | IGROV1 ovarian 111% | OVCAR-3 ovarian 107% | HS 578T breast 98.5% | T-47D breast 106% | BT-549 breast 118% | MDA-MB-435 melanoma 98.2% | SW-620 colon 102% | MCF7 breast 103% | HCT-116 colon 99.9% | HCC-2998 colon 102% | KM12 colon 102%

COc1ccc([C@H]2c3[nH]c4ccccc4c3C[C@H]3C(=O)N(CCCCCCC(=O)NO)CC(=O)N23)cc1
inactive: SR leukemia 16.5% | OVCAR-8 ovarian 30.3% | OVCAR-5 ovarian 23.3% | OVCAR-4 ovarian 54.3% | SK-OV-3 ovarian 55.3% | IGROV1 ovarian 34.3% | HS 578T breast 47.7% | NCI/ADR-RES ovarian 58.4% | BT-549 breast 62.4% | MDA-MB-435 melanoma 24.6% | MCF7 breast 29.9% | HCT-116 colon 10.4% | KM12 colon 49.8%
active: RPMI-8226 leukemia -9.73% | T-47D breast 7.57% | SW-620 colon 4% | HCC-2998 colon 6.81%

CC(C)(C)OC(=O)N1CCCN(CCNc2nccc(-c3c(-c4cccc(O)c4)nc4sccn34)n2)S1(=O)=O
inactive: SR leukemia 77.3% | RPMI-8226 leukemia 96.8% | OVCAR-8 ovarian 96.8% | OVCAR-5 ovarian 114% | OVCAR-4 ovarian 108% | SK-OV-3 ovarian 69.5% | IGROV1 ovarian 79.5% | HS 578T breast 109% | NCI/ADR-RES ovarian 99% | T-47D breast 86.6% | BT-549 breast 136% | MDA-MB-435 melanoma 54.1% | SW-620 colon 131% | MCF7 breast 97.8% | HCT-116 colon 81.7% | HCC-2998 colon 108% | KM12 colon 111%

C=CC(=O)N1CN(C(=O)C=C)CN(C(=O)C=C)C1
inactive: SR leukemia 25.3% | RPMI-8226 leukemia 84.6% | OVCAR-8 ovarian 62.4% | OVCAR-5 ovarian 109% | SK-OV-3 ovarian 99% | IGROV1 ovarian 56.8% | HS 578T breast 71.8% | NCI/ADR-RES ovarian 70.8% | T-47D breast 33.6% | BT-549 breast 76.3% | MDA-MB-435 melanoma 81.2% | SW-620 colon 15.3% | MCF7 breast 39.6% | HCT-116 colon 13.7% | HCC-2998 colon 101% | KM12 colon 85.8%
active: OVCAR-3 ovarian 4.76%

O/N=C/c1ccncc1
inactive: SR leukemia 107% | RPMI-8226 leukemia 94% | OVCAR-8 ovarian 107% | OVCAR-5 ovarian 116% | SK-OV-3 ovarian 100% | IGROV1 ovarian 114% | OVCAR-3 ovarian 113% | HS 578T breast 107% | NCI/ADR-RES ovarian 105% | T-47D breast 97.3% | BT-549 breast 117% | MDA-MB-435 melanoma 100% | SW-620 colon 102% | MCF7 breast 97.3% | HCT-116 colon 118% | HCC-2998 colon 102% | KM12 colon 105%

Nc1c(C(=O)Nc2ccccc2)sc2nc3c(cc12)C(=O)CCC3
inactive: SR leukemia 21.9% | RPMI-8226 leukemia 30.2% | OVCAR-8 ovarian 39.9% | OVCAR-5 ovarian 59.9% | SK-OV-3 ovarian 19.7% | IGROV1 ovarian 36.4% | HS 578T breast 37.5% | T-47D breast 47.1% | BT-549 breast 65.7% | MCF7 breast 19.6% | HCT-116 colon 23.6% | HCC-2998 colon 21.9% | KM12 colon 19.9%
active: OVCAR-3 ovarian -19.4% | NCI/ADR-RES ovarian -6.39% | MDA-MB-435 melanoma -5.95%

ClCCn1cnc2c(SCc3ccccc3Cl)ncnc21
active: SR leukemia -21.5% | RPMI-8226 leukemia 7.3%
inactive: OVCAR-8 ovarian 47.5% | OVCAR-5 ovarian 69.6% | OVCAR-4 ovarian 81.7% | SK-OV-3 ovarian 46.1% | OVCAR-3 ovarian 35.9% | HS 578T breast 53.2% | NCI/ADR-RES ovarian 54.6% | T-47D breast 52.8% | BT-549 breast 44.1% | MDA-MB-435 melanoma 37.5% | SW-620 colon 28.9% | MCF7 breast 21.6% | HCT-116 colon 32.8% | HCC-2998 colon 51.1% | KM12 colon 34.8%

CCN(CC)c1ccc(/C=N/NC(=O)C[N+](C)(C)C)cc1
inactive: SR leukemia 16.6% | RPMI-8226 leukemia 92% | OVCAR-8 ovarian 111% | OVCAR-5 ovarian 99.1% | SK-OV-3 ovarian 102% | IGROV1 ovarian 115% | HS 578T breast 110% | NCI/ADR-RES ovarian 103% | T-47D breast 101% | BT-549 breast 103% | MDA-MB-435 melanoma 110% | SW-620 colon 101% | MCF7 breast 96.9% | HCT-116 colon 102% | HCC-2998 colon 104% | KM12 colon 102%

CC1(C)CC(=O)c2cc3c(N)c(C(=O)Nc4ccc(Cl)cc4)sc3nc2C1
inactive: SR leukemia 113% | RPMI-8226 leukemia 103% | OVCAR-8 ovarian 111% | SK-OV-3 ovarian 106% | IGROV1 ovarian 111% | OVCAR-3 ovarian 111% | HS 578T breast 109% | NCI/ADR-RES ovarian 114% | T-47D breast 96.2% | BT-549 breast 125% | MDA-MB-435 melanoma 109% | SW-620 colon 109% | MCF7 breast 103% | HCT-116 colon 108% | HCC-2998 colon 116% | KM12 colon 117%

C=CCOc1ccc2c(C)cc(=O)oc2c1
inactive: SR leukemia 128% | RPMI-8226 leukemia 93.8% | OVCAR-8 ovarian 103% | OVCAR-5 ovarian 113% | SK-OV-3 ovarian 117% | IGROV1 ovarian 113% | OVCAR-3 ovarian 105% | NCI/ADR-RES ovarian 104% | T-47D breast 105% | BT-549 breast 109% | MDA-MB-435 melanoma 98.3% | SW-620 colon 109% | MCF7 breast 98.2% | HCT-116 colon 105% | HCC-2998 colon 100% | KM12 colon 105%

O=[N+]([O-])c1ccc(Sc2nc(Cl)nc(NC3CCCC3)n2)cc1
inactive: HS 578T breast 11.7% [100 µM]
active: SR leukemia -28.3% [100 µM] | RPMI-8226 leukemia -7.18% [100 µM] | OVCAR-5 ovarian -90.5% [100 µM] | OVCAR-4 ovarian -100% [100 µM] | SK-OV-3 ovarian -100% [100 µM] | IGROV1 ovarian -67.8% [100 µM] | OVCAR-3 ovarian -100% [100 µM] | NCI/ADR-RES ovarian -49.1% [100 µM] | T-47D breast -35.4% [100 µM] | BT-549 breast -97.1% [100 µM] | MDA-MB-435 melanoma -95.9% [100 µM] | SW-620 colon -63.1% [100 µM] | MCF7 breast -84.9% [100 µM] | HCT-116 colon -94.3% [100 µM] | HCC-2998 colon -86.5% [100 µM] | KM12 colon -96.9% [100 µM]
